Data from PubChem BioAssay (EPA / NIEHS).
The source made the active and inactive calls. How the source made its calls: active means hit-call score of the fitted dose curve at least 0.9, where 1 is the maximum; inactive means score below 0.9.

Assays:
[1] = ATG_CRE_CIS: Attagene CIS-FACTORIAL HepG2 Assay for human cAMP Responsive Element (CRE) binding protein 3 (AID 2282926); conditions: HepG2 CRE cis-reporter, Attagene multiplexed mRNA; actives raise or lower the signal
Outline: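 Readout: fluorescently labelled reporter transcripts resolved by capillary electrophoresis after RT-PCR, taken 24 h post-dosing in transfected HepG2. Endogenous transcription factor activity drives each cis-element reporter; gain or loss of signal fitted relative to DMSO control.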

[2] = target: CCAAT/enhancer-binding protein beta (Homo sapiens) (UniProt P17676); assay: ATG_C_EBP_CIS: Attagene CIS-FACTORIAL HepG2 Assay for human CCAAT/Enhancer Binding Protein (C/EBP) beta (AID 2282927); conditions: HepG2 Attagene cis-factorial transcription factor reporter; actives raise or lower the signal
Chain of CCAAT/enhancer-binding protein beta (Homo sapiens) (P17676 whole entry, looked up): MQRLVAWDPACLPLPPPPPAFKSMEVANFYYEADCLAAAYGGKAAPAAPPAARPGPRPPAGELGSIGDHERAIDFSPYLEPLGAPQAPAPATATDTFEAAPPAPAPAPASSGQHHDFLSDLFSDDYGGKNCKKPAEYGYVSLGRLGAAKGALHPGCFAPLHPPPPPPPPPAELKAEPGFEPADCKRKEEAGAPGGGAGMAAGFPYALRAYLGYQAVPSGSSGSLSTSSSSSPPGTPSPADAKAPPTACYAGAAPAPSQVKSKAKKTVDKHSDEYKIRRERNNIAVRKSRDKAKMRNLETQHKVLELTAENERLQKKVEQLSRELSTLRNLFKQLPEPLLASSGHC
Outline: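 Changes in reporter mRNA, rather than exogenous chimeric receptor activity, reflect native C/EBP signalling in transfected HepG2 cells dosed for 24 h; transcripts are detected by RT-PCR and capillary electrophoresis.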

[3] = ATG_CMV_CIS: Attagene CIS-FACTORIAL HepG2 Assay for human CMV (Internal Marker) (AID 2282928); conditions: HepG2 CMV promoter reporter, transcription factor profiling; actives raise or lower the signal;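 further: endpoint acts as a background internal control marker rather than a target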
Outline: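 Readout: fluorescent reporter cDNA fragments separated by capillary electrophoresis after RT-PCR and HpaI cut. Cells: HepG2 carrying transfected cis-promoter reporter constructs, dosed 24 h. Endpoint serves as background internal-marker control, fit bidirectionally versus DMSO.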

[4] = ATG_DR4_LXR_CIS: Attagene CIS-FACTORIAL HepG2 Assay for human Liver X Receptor (LXR), DR4 submotif (AID 2282929); conditions: HepG2 Attagene DR4 cis-reporter, mRNA transcription; actives raise or lower the signal
Outline: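 Measures endogenous transcription factor activity via a DR4-driven reporter transcript in human HepG2 cells. Compounds incubated 24 h; mRNA quantified by RT-PCR and capillary electrophoresis, analysed as gain or loss of signal versus DMSO.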

[5] = target: Aryl hydrocarbon receptor (Homo sapiens) (UniProt P35869); assay: ATG_Ahr_CIS: Attagene CIS-FACTORIAL HepG2 Assay for human Aryl Hydrocarbon Receptor (Ahr) (AID 2282930); conditions: HepG2 AhR cis-factorial reporter transcription; actives raise or lower the signal
Chain of Aryl hydrocarbon receptor (Homo sapiens) (P35869 whole entry, looked up): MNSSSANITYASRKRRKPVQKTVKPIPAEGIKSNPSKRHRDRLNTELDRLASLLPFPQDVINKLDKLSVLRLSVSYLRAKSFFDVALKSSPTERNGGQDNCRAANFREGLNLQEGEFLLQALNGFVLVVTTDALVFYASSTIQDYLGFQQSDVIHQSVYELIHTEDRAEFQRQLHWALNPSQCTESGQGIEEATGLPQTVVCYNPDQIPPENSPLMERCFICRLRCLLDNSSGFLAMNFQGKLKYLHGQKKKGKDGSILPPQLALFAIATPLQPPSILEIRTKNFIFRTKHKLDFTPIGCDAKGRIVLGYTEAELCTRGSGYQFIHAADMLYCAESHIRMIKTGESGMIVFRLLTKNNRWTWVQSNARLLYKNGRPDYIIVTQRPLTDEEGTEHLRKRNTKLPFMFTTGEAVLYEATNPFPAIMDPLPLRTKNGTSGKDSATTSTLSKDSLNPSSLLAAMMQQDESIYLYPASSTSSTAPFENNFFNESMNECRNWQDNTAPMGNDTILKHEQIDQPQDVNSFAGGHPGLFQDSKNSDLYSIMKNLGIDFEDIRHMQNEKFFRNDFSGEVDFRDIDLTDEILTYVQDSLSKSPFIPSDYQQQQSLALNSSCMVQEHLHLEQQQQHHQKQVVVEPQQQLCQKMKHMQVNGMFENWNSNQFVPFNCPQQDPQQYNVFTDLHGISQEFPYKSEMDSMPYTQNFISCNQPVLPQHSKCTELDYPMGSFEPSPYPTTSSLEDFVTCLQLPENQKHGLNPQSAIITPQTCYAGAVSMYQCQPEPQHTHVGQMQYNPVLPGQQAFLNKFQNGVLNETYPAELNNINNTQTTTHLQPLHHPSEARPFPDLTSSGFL
Outline: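 HepG2, transient MRTU (cis) transfection, 24 h exposure. RNA → cDNA → PCR → 6-FAM primer extension → HpaI 2 h 37 C → CE. Fit: bidirectional, DMSO baseline.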

[6] = ATG_AP_1_CIS: Attagene CIS-FACTORIAL HepG2 Assay for human Activator Protein 1 (AP-1) (AID 2282931); conditions: HepG2 Attagene cis-factorial AP-1 reporter mRNA; actives raise or lower the signal
Outline: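 Bidirectional concentration-response fitting against DMSO controls. Underlying signal: reporter mRNA from cis-promoter constructs in transiently transfected HepG2, measured after 24 h by RT-PCR and capillary electrophoresis.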

[7] = ATG_BRE_CIS: Attagene CIS-FACTORIAL HepG2 Assay for human Bone Morphogenetic Protein (BMP) Response Element (BRE) (AID 2282933); conditions: HepG2 BMP response element reporter, Attagene transcription factor profiling; actives raise or lower the signal
Outline: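 HepG2 cells transiently transfected with multiplexed cis-element reporter units were dosed with chemical for 24 h. Reporter mRNA was measured by RT-PCR with fluorescent labelling, HpaI digestion and capillary electrophoresis; bidirectional fitting relative to DMSO.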

[8] = target: Retinoic acid receptor alpha (Homo sapiens) (UniProt P10276); assay: ATG_DR5_RAR_CIS: Attagene CIS-FACTORIAL HepG2 Assay for human Retinoic Acid Receptor Alpha (RARE), DR5 submotif (AID 2282934); conditions: HepG2 Attagene cis-factorial RARE DR5 reporter, mRNA; actives raise or lower the signal;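 on AC50: reporter responds to endogenous RAR alpha beta and gamma in HepG2 not RARA alone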
Chain of Retinoic acid receptor alpha (Homo sapiens) (P10276 whole entry, looked up): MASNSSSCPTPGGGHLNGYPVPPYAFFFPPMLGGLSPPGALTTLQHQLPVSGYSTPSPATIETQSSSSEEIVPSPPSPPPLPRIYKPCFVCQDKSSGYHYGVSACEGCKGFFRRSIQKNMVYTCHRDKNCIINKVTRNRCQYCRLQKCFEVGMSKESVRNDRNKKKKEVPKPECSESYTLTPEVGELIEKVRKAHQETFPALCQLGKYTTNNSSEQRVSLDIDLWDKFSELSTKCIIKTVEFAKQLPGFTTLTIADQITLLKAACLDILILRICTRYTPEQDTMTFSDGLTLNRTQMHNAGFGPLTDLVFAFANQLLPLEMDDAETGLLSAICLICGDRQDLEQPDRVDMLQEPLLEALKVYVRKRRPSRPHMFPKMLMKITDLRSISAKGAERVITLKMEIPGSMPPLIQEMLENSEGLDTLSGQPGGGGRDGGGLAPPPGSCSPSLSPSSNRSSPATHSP
Outline: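 HepG2, transient cis-reporter transfection, 24 h exposure. mRNA readout: RT-PCR, FAM label, HpaI cut, capillary electrophoresis. DMSO baseline, gain/loss fitting.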

[9] = target: Transcription factor E2F1 (Homo sapiens) (UniProt Q01094); assay: ATG_E2F_CIS: Attagene CIS-FACTORIAL HepG2 Assay for human E2F Transcription Factor 1 (AID 2282935); conditions: HepG2 Attagene cis-reporter, E2F reporter RNA transcripts; actives raise or lower the signal
Chain of Transcription factor E2F1 (Homo sapiens) (Q01094 whole entry, looked up): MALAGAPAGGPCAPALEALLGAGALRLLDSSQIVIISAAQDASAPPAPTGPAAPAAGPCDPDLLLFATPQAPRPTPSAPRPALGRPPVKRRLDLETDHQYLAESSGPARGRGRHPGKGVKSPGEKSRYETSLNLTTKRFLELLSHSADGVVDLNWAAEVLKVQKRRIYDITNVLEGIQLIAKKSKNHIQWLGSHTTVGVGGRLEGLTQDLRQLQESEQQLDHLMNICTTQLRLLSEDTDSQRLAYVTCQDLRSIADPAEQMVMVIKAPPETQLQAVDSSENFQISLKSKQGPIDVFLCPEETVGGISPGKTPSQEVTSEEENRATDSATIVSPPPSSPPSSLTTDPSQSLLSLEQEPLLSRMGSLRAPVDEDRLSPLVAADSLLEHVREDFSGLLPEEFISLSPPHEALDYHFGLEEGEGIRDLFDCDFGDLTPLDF
Outline: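 Gain or loss of reporter transcript, fitted against DMSO, reflects E2F1-driven transcription. Transiently transfected HepG2 dosed 24 h before RNA isolation. Quantified by fluorescent RT-PCR products separated by capillary electrophoresis.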

[10] = ATG_E_Box_CIS: Attagene CIS-FACTORIAL HepG2 Assay for human Enhancer Box (E-box) (AID 2282936); conditions: HepG2 E-box cis-reporter transcription, actives raise or lower the signal
Outline: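 E-box-driven reporter transcripts measured in transiently transfected HepG2 after 24 h exposure: RNA reverse-transcribed, PCR-amplified, fluorescently labelled, digested and resolved by capillary electrophoresis. Gain or loss relative to DMSO.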

[11] = ATG_M_61_CIS: Attagene CIS-FACTORIAL HepG2 Assay for M61 Transcription Factor (Internal Marker) (AID 2282937); conditions: HepG2 Attagene CIS-FACTORIAL M61 internal marker reporter; actives raise or lower the signal
Outline: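 Fluorescence from labelled cDNA fragments, separated by capillary electrophoresis, quantifies reporter induction. HepG2 cells bearing transiently transfected cis-promoter MRTUs were incubated with test chemical for 24 h; DMSO defined baseline for gain/loss fitting.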

[12] = ATG_EGR_CIS: Attagene CIS-FACTORIAL HepG2 Assay for human Early Growth Response 1 (EGR1) (AID 2282938); conditions: HepG2 Attagene CIS-FACTORIAL EGR reporter mRNA; actives raise or lower the signal
Outline: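 Cell-based multiplex transcription assay: HepG2 carrying transfected cis-element reporter units, 24 h chemical treatment. Fluorescence from capillary electrophoresis of RT-PCR products gives mRNA levels; fitting is bidirectional relative to DMSO.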

[13] = ATG_M_19_CIS: Attagene CIS-FACTORIAL HepG2 Assay for M19 Transcription Factor (Internal Marker) (AID 2282939); conditions: HepG2 Attagene CIS-FACTORIAL M19 internal marker reporter; actives raise or lower the signal
Outline: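 HepG2 cells transiently transfected with cis-regulated multiple reporter transcription units were dosed for 24 h; reporter mRNA was quantified by RT-PCR, 6-FAM primer-extension labelling, HpaI digestion and capillary electrophoresis, with bidirectional fitting against DMSO baseline.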

[14] = ATG_ERE_CIS: Attagene CIS-FACTORIAL HepG2 Assay for Estrogen Response Element (ERE) (AID 2282940); conditions: HepG2 ERE cis-reporter, Attagene RNA transcript; actives raise or lower the signal
Outline: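 HepG2 cells transiently transfected with cis-promoter-driven multiplexed reporter transcription units report endogenous TF activity. After 24 h compound exposure, reporter mRNA is quantified by RT-PCR with capillary electrophoresis fluorescence; bidirectional fitting versus DMSO baseline.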

[15] = ATG_Ets_CIS: Attagene CIS-FACTORIAL HepG2 Assay for human Erythroblast Transformation Specific (ETS) (AID 2282941); conditions: HepG2 ETS cis-reporter transcription, actives raise or lower the signal
Outline: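 RT-PCR/capillary electrophoresis fluorescence read-out of reporter mRNA; HepG2 transient multi-reporter transfection; 24 h compound exposure; gain or loss of signal fitted bidirectionally relative to DMSO.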

[16] = target: Hepatocyte nuclear factor 3-beta (Homo sapiens) (UniProt Q9Y261); assay: ATG_FoxA2_CIS: Attagene CIS-FACTORIAL HepG2 Assay for human Forkhead box A2 (FOXA2) (AID 2282942); conditions: HepG2 cis-reporter transcription factor activity, 24 h; actives raise or lower the signal
Chain of Hepatocyte nuclear factor 3-beta (Homo sapiens) (Q9Y261 whole entry, looked up): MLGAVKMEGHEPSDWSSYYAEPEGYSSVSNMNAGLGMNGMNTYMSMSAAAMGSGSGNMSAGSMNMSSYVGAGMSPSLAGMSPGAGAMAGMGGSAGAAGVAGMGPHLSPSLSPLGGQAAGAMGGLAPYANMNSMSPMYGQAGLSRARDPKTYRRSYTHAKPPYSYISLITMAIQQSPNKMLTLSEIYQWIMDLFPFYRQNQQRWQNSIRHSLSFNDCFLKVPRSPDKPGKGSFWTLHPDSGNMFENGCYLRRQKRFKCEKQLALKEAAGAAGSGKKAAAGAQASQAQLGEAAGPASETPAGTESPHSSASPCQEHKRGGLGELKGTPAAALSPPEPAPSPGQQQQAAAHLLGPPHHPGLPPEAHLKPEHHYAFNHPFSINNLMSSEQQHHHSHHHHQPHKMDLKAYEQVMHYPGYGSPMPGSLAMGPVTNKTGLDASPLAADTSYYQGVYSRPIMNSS
Outline: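 In transiently transfected human HepG2 cells, promoter-driven reporter mRNA levels after 24 h chemical exposure are determined via RT-PCR with capillary electrophoresis. DMSO serves as baseline for bidirectional fitting.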

[17] = ATG_FoxO_CIS: Attagene CIS-FACTORIAL HepG2 Assay for human Forkhead box O (FoxO) (AID 2282943); conditions: HepG2 Attagene cis-reporter, FoxO element, mRNA; actives raise or lower the signal
Outline: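 Human hepatoma HepG2 cells carry transiently introduced reporter transcription units controlled by cis promoter elements. Chemical treatment lasted 24 h, and mRNA signal was compared with DMSO.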

[18] = ATG_GATA_CIS: Attagene CIS-FACTORIAL HepG2 Assay for human GATA Binding Protein (AID 2282944); conditions: HepG2 GATA cis-element reporter, Attagene multiplex mRNA; actives raise or lower the signal
Outline: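 HepG2 cells transiently transfected with multiplexed cis-element reporter units reflecting endogenous transcription factor activity; reporter mRNA measured after 24 h dosing by RT-PCR, 6-FAM labeling, HpaI digestion and capillary electrophoresis. Bidirectional fitting versus DMSO baseline.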

[19] = ATG_GLI_CIS: Attagene CIS-FACTORIAL HepG2 Assay for human Zinc Finger Protein GLI1 (AID 2282945); conditions: HepG2, Attagene cis-factorial reporter mRNA, GLI element; actives raise or lower the signal
Outline: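 Bidirectional curve fits relative to DMSO, using reporter mRNA levels from RT-PCR plus capillary electrophoresis. Cells were HepG2 transiently carrying cis-regulated reporter constructs, harvested 24 h after dosing.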

[20] = ATG_AP_2_CIS: Attagene CIS-FACTORIAL HepG2 Assay for human Activator Protein 2 (AP-2) (AID 2282932); conditions: HepG2 AP-2 cis-reporter, Attagene transcription factor profiling; actives raise or lower the signal
Outline: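 Endogenous transcription factor activity is reported through transfected multiplex reporter constructs in HepG2, after 24 h of compound exposure. Transcripts were quantified by RT-PCR and capillary electrophoresis of fluorescent fragments. Bidirectional fit against DMSO.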

Measured: AC50

c1ccc2c(c1)ccc1ncccc12
active: [3] 19.2 µM | [5] 7.77 µM | [7] 76.4 µM | [8] 58 µM
not listed: [20]
inactive: all other assays above

CCCCCCCOC(=O)CCC
not listed: [20]
inactive: all other assays above

FC(F)=C(F)OC(F)(F)C(F)(F)C(F)(F)F
not listed: [9] | [11]
inactive: all other assays above

CCc1c(C(=O)O)c(=O)cnn1-c1ccc(Cl)cc1
active: [14] 28.5 µM
not listed: [20]
inactive: all other assays above

COCCOCCOCCOCCOC
not listed: [16] | [20]
inactive: all other assays above

CC(C)(C)C(=O)CCc1ccc(Cl)cc1
active: [14] 30.2 µM
not listed: [3]
inactive: all other assays above

CN(C)CCCN(C)C
not listed: [3]
inactive: all other assays above
